Test results as given in PubChem BioAssay (NCATS).
Inconclusive results are not listed. The source made the active and inactive calls. Calls come from the whole dose curve; as a rule, active = well fitted inhibition curve with a large enough effect; inconclusive = small, poorly fitted or top-dose-only effect; inactive = flat fitted curve, though single readings scatter.

What was measured:
[1] = test system: TAB109; assay: qHTS profiling for inhibitors of Plasmodium falciparum proliferation (AID 504749);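 note: 0% = DMSO vehicle and full inhibition = artemisinin control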; conditions: P. falciparum in erythrocytes, SYBR Green DNA, 72 h; series mostly up to 28.7 µM
Procedure, shortened: (§1)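 Infected RBCs, 0.3% parasitemia/2.5% Hct final; cpd 72 h, 37 C, 5% CO2; lysis buffer with saponin/triton/SYBR Green I, o/n RT dark; FI 485/535; norm. to artemisinin (0.29 uM) and DMSO.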

[2] = test system: TAB113; assay: as above; conditions: P. falciparum in erythrocytes, SYBR Green DNA, 72 h; series mostly up to 28.7 µM
Procedure, shortened: as §1

[3] = test system: TAB165; assay: as above; conditions: P. falciparum in erythrocytes, SYBR Green DNA, 72 h; series mostly up to 28.7 µM
Procedure, shortened: as §1

[4] = test system: W2; assay: as above; conditions: P. falciparum in erythrocytes, SYBR Green DNA, 72 h; series mostly up to 28.7 µM
Procedure, shortened: as §1

[5] = test system: CRL-7250; assay: Cytotoxic Profiling of Annotated Libraries Using Quantitative High-Throughput Screening (AID 1296008); conditions: Five cell lines viability, CellTiter-Glo ATP luminescence, 48-72 h; hits give low values; for max response: % is set by controls: 0 for no effect and ±100 for the full control effect
Procedure, shortened: (§2)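 Cytotoxicity was measured as CellTiter-Glo ATP luminescence, read after 10 min at room temperature. Compound treatment of the cells lasted 48 or 72 hr at 37 degrees Celsius in a qHTS format.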

[6] = test system: HEK293; assay: as above; conditions: Five cell lines viability, CellTiter-Glo ATP luminescence, 48-72 h; hits give low values
Procedure, shortened: as §2

[7] = test system: HaCat; assay: as above; conditions: Five cell lines viability, CellTiter-Glo ATP luminescence, 48-72 h; hits give low values
Procedure, shortened: as §2

[8] = test system: KB-3-1; assay: as above; conditions: Five cell lines viability, CellTiter-Glo ATP luminescence, 48-72 h, hits give low values
Procedure, shortened: as §2

[9] = test system: NIH3T3; assay: as above; conditions: Five cell lines viability, CellTiter-Glo ATP luminescence, 48-72 h; hits give low values
Procedure, shortened: as §2

[10] = test system: HACAT; assay: qHTS assay to identify novel small-molecules to repurpose for Merkel cell carcinoma treatment (AID 1296009); conditions: MCC and control cell lines, CellTiter-Glo viability, 72 h; at 44.8 µM (top of the series) unless noted
Procedure, shortened: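 72 hr, 37 degree celsius; NPC 8-pt / MIPE 11-pt dose response; compound pinned in DMSO; CellTiter-Glo, 10 min RT, luminescence; normalized to no-cell and DMSO controls.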
Note: nearly all actives have a fitted effect of over 60% in size.

CC(=O)SC[C@@H](Cc1ccccc1)C(=O)NCC(=O)OCc1ccccc1
inactive: Potency [1] | Potency [2] | Potency [3] | Potency [4] | outcome [5] | max response [6] -5.72% | outcome [7] | max response [8] 6.03% | max response [9] -11.9% | outcome [10]

CCN(CC)C(=O)c1cccc(C)c1
inactive: Potency [1] | Potency [2] | Potency [3] | Potency [4] | outcome [5] | max response [6] 0.224% | outcome [7] | max response [8] 13.2% | outcome [9] | outcome [10]

CNc1c2c(nn1C)CCCC2
inactive: Potency [1] | Potency [2] | Potency [3] | Potency [4] | max response [5] 2.3% | max response [6] -6.59% | outcome [7] | max response [8] -8.03% | max response [9] 4.21% | outcome [10]

CCCCCC(N)=O
inactive: Potency [1] | Potency [2] | Potency [3] | Potency [4] | outcome [5] | max response [6] -2.09% | outcome [7] | max response [8] -2.56% | outcome [9] | outcome [10]

Nc1ncnc2c1ncn2[C@@H]1O[C@H](COP(=O)(O)O)[C@@H](O)[C@H]1O
inactive: Potency [1] | Potency [2] | Potency [3] | Potency [4] | outcome [5] | outcome [6] | outcome [7] | max response [8] -9.67% | max response [9] 4.32% | outcome [10]

CCS(=O)(=O)CCn1c([N+](=O)[O-])cnc1C
inactive: Potency [1] | Potency [2] | Potency [3] | Potency [4] | outcome [5] | max response [6] 1.79% | outcome [7] | max response [8] -0.735% | max response [9] -2.73% | outcome [10]

O=C(O)c1ccc[n+]([O-])c1
inactive: Potency [1] | Potency [2] | Potency [3] | Potency [4] | outcome [5] | max response [6] -0.144% | outcome [7] | max response [8] -1.65% | outcome [9] | outcome [10]

CC(N)CCCC(C)(C)O (centres undefined)
inactive: Potency [1] | Potency [2] | Potency [3] | Potency [4] | max response [5] -9.12% | max response [6] -17.6% | outcome [7] | max response [8] 2.21% | outcome [9] | outcome [10]

CCOc1cc(NC(C)=O)ccc1C(=O)OC
inactive: Potency [1] | Potency [2] | Potency [3] | Potency [4] | max response [5] 3.11% | max response [6] 0.16% | outcome [7] | max response [8] 19.6% | max response [9] 0.0399% | outcome [10]

Nc1ccncc1N
inactive: Potency [1] | Potency [2] | Potency [3] | Potency [4] | max response [5] -6.31% | max response [6] -11.7% | outcome [7] | max response [8] 10.8% | max response [9] -1.29% | outcome [10]

Cc1c(NC(C)C)c(=O)n(-c2ccccc2)n1C
inactive: Potency [1] | Potency [2] | Potency [3] | Potency [4] | outcome [5] | max response [6] -10.6% | outcome [7] | max response [8] 6.84% | outcome [9] | outcome [10]

NS(=O)(=O)c1ccc(NC(=O)CCC(=O)O)cc1
inactive: Potency [1] | Potency [2] | Potency [3] | Potency [4] | max response [5] -4.29% | max response [6] -0.661% | outcome [7] | max response [8] -4.48% | outcome [9] | outcome [10]

NC(N)=NCCN1CCCCCCC1
inactive: Potency [1] | Potency [2] | Potency [3] | Potency [4] | max response [5] -19.7% | max response [6] 0.733% | outcome [7] | max response [8] 18.1% | max response [9] 4.36% | outcome [10] inactive [at 0.588 µM]

Cc1ccc(S(=O)(=O)NC(=O)NC2CCCCC2)cc1
inactive: Potency [1] | Potency [2] | Potency [3] | Potency [4] | outcome [5] | max response [6] 2.4% | outcome [7] | max response [8] 3.8% | max response [9] 0.0689% | outcome [10]

COC(=O)c1cccnc1
inactive: Potency [1] | Potency [2] | Potency [3] | Potency [4] | max response [5] -1.99% | outcome [6] | outcome [7] | max response [8] 10% | max response [9] 0.586% | outcome [10]

CC(=O)Oc1cccc(O)c1
inactive: Potency [1] | Potency [2] | Potency [3] | Potency [4] | max response [5] 2.6% | max response [6] 2.67% | outcome [7] | max response [8] -9.73% | outcome [9] | outcome [10]

O=C(Cn1ccnc1[N+](=O)[O-])NCc1ccccc1
inactive: Potency [1] | Potency [2] | Potency [3] | Potency [4] | max response [5] 0.299% | max response [6] -3.43% | outcome [7] | max response [8] 0.421% | max response [9] 3.14% | outcome [10]

Cc1ccc(S(=O)(=O)NC(=O)NC2CCCCCCC2)cc1
inactive: Potency [1] | Potency [2] | Potency [3] | Potency [4] | max response [5] -5.06% | max response [6] 4.09% | outcome [7] | max response [8] 0.148% | max response [9] 3.55% | outcome [10]

CN1C(C)(C)CCCC1(C)C
inactive: Potency [1] | Potency [2] | Potency [3] | Potency [4] | max response [5] -19.2% | max response [6] -21.6% | outcome [7] | max response [8] 7.25% | max response [9] -1.07% | outcome [10]

NCC1CCC(C(=O)Oc2ccc(CCC(=O)O)cc2)CC1 (centres undefined)
inactive: Potency [1] | Potency [2] | Potency [3] | Potency [4] | max response [5] -11.6% | max response [6] -1.47% | outcome [7] | max response [8] -7.85% | max response [9] -0.473% | outcome [10]

O=C(NCCCN1CCOCC1)c1ccc(Cl)cc1
inactive: Potency [1] | Potency [2] | Potency [3] | Potency [4] | max response [5] -10.4% | max response [6] 1.26% | outcome [7] | max response [8] 1.85% | outcome [9] | outcome [10]

O=C(O)CCCCC1CCSS1 (centres undefined)
inactive: Potency [1] | Potency [2] | Potency [3] | Potency [4] | max response [5] -4.66% | max response [6] 0.811% | outcome [7] | max response [8] 3.98% | max response [9] 1.45% | outcome [10]

COc1ccc(Cc2cnc(N)nc2N)cc1OC
inactive: Potency [1] | Potency [2] | Potency [3] | Potency [4] | max response [5] -8.49% | max response [6] 2.64% | outcome [7] | max response [8] -1.92% | max response [9] -0.487% | outcome [10]

COc1ccc(C(=O)NCc2ccc(OCCN(C)C)cc2)cc1OC
inactive: Potency [1] | Potency [2] | Potency [3] | Potency [4] | outcome [5] | max response [6] -0.933% | outcome [7] | max response [8] 3.28% | max response [9] -3.79% | outcome [10]

CC(=O)OCC(COC(C)=O)OC(C)=O
inactive: Potency [1] | Potency [2] | Potency [3] | Potency [4] | max response [5] -1.86% | max response [6] -3.97% | outcome [7] | max response [8] 8.48% | outcome [9] | outcome [10]

O=C(/C=C/c1ccccc1)OCc1ccccc1
inactive: Potency [1] | Potency [2] | Potency [3] | Potency [4] | max response [5] 1.75% | max response [6] -4.12% | outcome [7] | max response [8] 21.2% | max response [9] -4.12% | outcome [10]

O=C(O)Cc1ccc(CCNS(=O)(=O)c2ccc(Cl)cc2)cc1
inactive: Potency [1] | Potency [2] | Potency [3] | Potency [4] | max response [5] 2.04% | max response [6] -7.16% | outcome [7] | max response [8] 0.272% | max response [9] -0.48% | outcome [10]

Cc1cccc(Nc2ccccc2C(=O)O)c1C
inactive: Potency [1] | Potency [2] | Potency [3] | Potency [4] | max response [5] 0.921% | max response [6] -1.57% | outcome [7] | max response [8] 3.77% | max response [9] 1.27% | outcome [10]

CCOC(=O)c1cccnc1
inactive: Potency [1] | Potency [2] | Potency [3] | Potency [4] | max response [5] -2.26% | max response [6] -0.734% | outcome [7] | max response [8] 2.38% | max response [9] 2.73% | outcome [10]

CCOC(=O)[C@H](CCc1ccccc1)N[C@@H](C)C(=O)N1CCC[C@H]1C(=O)O
inactive: Potency [1] | Potency [2] | Potency [3] | Potency [4] | max response [5] 2.02% | max response [6] -1.68% | outcome [7] | max response [8] 7.19% | outcome [9] | outcome [10]

CN1CCCN=C1COC(=O)C(O)(c1ccccc1)C1CCCCC1 (centres undefined)
inactive: Potency [1] | Potency [2] | Potency [3] | Potency [4] | max response [5] -8.2% | max response [6] -8.47% | outcome [7] | max response [8] -13.9% | outcome [9] | outcome [10]

NCc1ccc(S(N)(=O)=O)cc1
inactive: Potency [1] | max response [5] -8.65% | outcome [6] | max response [7] -6.18% | max response [8] -7.46% | max response [9] 1.15%

CCc1nnc(NS(=O)(=O)c2ccc(N)cc2)s1
inactive: Potency [1] | Potency [2] | Potency [3] | Potency [4] | max response [5] 4.08% | max response [6] -0.578% | outcome [7] | max response [8] 7.07% | max response [9] 3.74% | outcome [10]

CC(O)CCCCn1c(=O)c2c(ncn2C)n(C)c1=O (centres undefined)
inactive: Potency [1] | Potency [2] | Potency [3] | Potency [4] | max response [5] 2.98% | max response [6] 0.321% | max response [7] -6.07% | max response [8] -8.11% | max response [9] 4.47%

Cc1cc(-n2nc3ccc(Cl)cc3n2)c(O)c(C(C)(C)C)c1
inactive: Potency [4] | max response [5] -3.44% | max response [6] 4.97% | outcome [7] | max response [8] 6.34% | max response [9] 3.2% | outcome [10]

CCOc1ccc(C(=O)OCCN(CC)CC)cc1
inactive: Potency [1] | Potency [2] | Potency [3] | Potency [4] | max response [5] -0.597% | max response [6] 1.58% | max response [7] -25.1% | max response [8] -3.59% | max response [9] -1.32%

Cc1cc(NC(=O)C2=C(O)c3ccccc3S(=O)(=O)N2C)no1
inactive: Potency [1] | Potency [2] | Potency [3] | max response [5] -9.44% | outcome [6] | max response [7] 1.12% | max response [8] -4.98% | max response [9] -3.38%
